These results are taken from PubChem BioAssay (NCI).

SMILES strings stand for the structures. About 83,000 compounds went through this panel and 20% of them were active in at least one assay; those are over-represented in the sample as a whole.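 The test compound was applied at a single concentration to cells in 96-well plates for 48 hours, and percent growth was recorded.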 The source made the active and inactive calls. How the source made its calls: active means growth percent below 10; inactive means the rest.

In this test the test system is SK-MEL-2 melanoma. The test is described as follows: NCI-60 one-dose screen, 48 h (100 = growth as untreated, 0 = no growth, -100 = all killed). The note with it: 10 µM unless noted.
Take `CCCCCCCCCCCCCCCCCCSC1=CC(=O)C(OC)=C(OC)C1=O`: the growth is 96.5% (inactive).

Take `CC1=C(C)C(=O)OC([C@](C)(O)[C@]2(O)CC[C@@]3(O)[C@@H]4C[C@H]5O[C@]56CC=CC(=O)[C@]6(C)[C@H]4CC[C@]23COC(=O)c2ccc(C)o2)C1` (some centres undefined): the growth was -63% (active).

As to `O=C1C[C@H](Sc2nc(-c3ccc(F)cc3)cc(C(F)(F)F)n2)[C@H]2CO[C@@H]1O2`, the growth is 107% (inactive).

Regarding `C=C1CC[C@@H]2[C@](C)(COC(C)=O)[C@H](OC(C)=O)CC[C@@]2(C)[C@@H]1CC(Nc1ccc(S(=O)(=O)Nc2nc(C)cc(C)n2)cc1)C1=CCOC1=O` (some centres undefined), the growth was 88.5% (inactive).

For the compound `COc1ccc(S(=O)(=O)NCCNc2nccc(-c3c(-c4cccc([N+](=O)[O-])c4)nc4sccn34)n2)cc1`, the growth is 100% (inactive).

Consider `O=C(Nc1ccc(Nc2cc(Nc3ccccc3)ncn2)cc1)Nc1cc(C(F)(F)F)ccc1F`, for which the growth is 82.8% (inactive).

`COc1ccc(/C=C/C(=O)c2c(O)c(C)c(O)c3c2OC2=CC(O)=C(C(C)=O)C(=O)[C@]23C)cc1`: the growth was -54.6% (active).

Turning to `C=C(C[n+]1ccccc1)[C@@H]1CC[C@]2(C(=O)OC)CC[C@]3(C)[C@H](CC[C@@H]4[C@@]5(C)CC[C@H](O)C(C)(C)[C@@H]5CC[C@]43C)[C@@H]12`, the growth was 100% (inactive).

For `CCCCCCCCCCCCNC(=O)[C@H]1CSC(c2ccc(OC)c(F)c2)N1` (some centres undefined), the growth is -93.7% (active).

As to `COc1ccccc1N1CCN(CCn2c(=O)c3c(c4ccccc4n3C)n(C)c2=O)CC1`, the growth is 60.2% (inactive).

`CC(C)[C@H]1COC(=O)N1[C@@H]1C(=O)N([C@@H](CCC(=O)N2CCN(C3CCCC3)CC2)C(=O)N[C@@H]2CCCc3ccccc32)[C@@H]1/C=C/c1cccc(Br)c1`: the growth is -7.94% (active).

In the case of `Cc1nc2nc(N)nc(N)c2nc1C`, the growth is 86.5% (inactive).

Take `COc1cnc2c(c1)C(=O)c1c-2n(CCCBr)c(=O)c2cc([N+](=O)[O-])ccc12`: the growth is 6.39% (active).

In the case of `COc1ccc(-n2cc(-c3ccccc3)c3c(SCC(=O)N/N=C/c4ccc([N+](=O)[O-])cc4)ncnc32)cc1`, the growth is 98.1% (inactive).

`O=C(O)c1cn(C2CC2)c2cc(N3CCN(Cc4nc5c(cnn5-c5ccc([N+](=O)[O-])cc5)c(=O)[nH]4)CC3)c(F)cc2c1=O`: the growth is 120% (inactive).

As to `CCOC(=O)c1cnc2ccc(OC)cc2c1Nc1cccc(S(=O)(=O)NC)c1`, the growth was 102% (inactive).

`CCN(CC)CCCC(C)NCCCNc1cccc2cccnc12` (centres undefined): the growth was 112% (inactive).

For `COc1ccc(C/C(C)=C(\c2ccc(Cl)cc2)c2ccc(OCCN3CCCCCC3)cc2)cc1`, the growth was 90.5% (inactive).

As to `C=C1C(=O)O[C@H]2[C@H]1CC/C(Cn1cc(Cn3ccc4cc(Cl)ccc43)nn1)=C\CC[C@@]1(C)O[C@@H]21`, the growth is 18.1% (inactive).

For the compound `COc1cc(/C=N/N(C)C)ccc1O`, the growth was 101% (inactive).

On to `CC(=O)Nc1ccc2c(c1)c(NC(C)=O)nn2C(=O)Nc1ccc(Cc2ccccc2)cc1`, for which the growth was 12.9% (inactive).

As for `CC(C)(C)n1cc(-c2ccnc(NCCNS(=O)(=O)c3ccccc3)c2)c(-c2cccc(O)c2)n1`, the growth is 68.8% (inactive).

In the case of `CN1C2CCC1/C(=C\c1ccc(Cl)cc1)C1=C2[C@@H](c2ccc(Cl)cc2)C(C#N)=C(N)O1` (some centres undefined), the growth was 84.6% (inactive).

For the compound `O=[N+]([O-])c1cccc(-c2nc3sccn3c2-c2ccnc(NCCCNS(=O)(=O)c3cccc(F)c3)n2)c1`, the growth is -29.2% (active).
